# PubChem BioAssay (NCI)
# About 83,000 compounds went through this panel and 20% of them were active in at least one assay; those are over-represented in the sample as a whole.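 The test compound was applied at a single concentration to cells in 96-well plates for 48 hours, and percent growth was recorded.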 A number with no mark means an inactive call. Calls of active or inactive are those of the source. How the source made its calls: active means growth percent below 10; inactive means the rest.
# What was measured:
# Assay in all cases: NCI-60 one-dose screen, 48 h (100 = growth as untreated, 0 = no growth, -100 = all killed)
# Details in all cases: 10 µM unless noted
# DU-145 prostate = system: DU-145 prostate
# K-562 leukemia = system: K-562 leukemia
# MALME-3M melanoma = system: MALME-3M melanoma
# MDA-MB-231 breast = system: MDA-MB-231 breast
# RXF 393 renal = system: RXF 393 renal
# SF-268 CNS = system: SF-268 CNS
# SF-295 CNS = system: SF-295 CNS
# SF-539 CNS = system: SF-539 CNS
# UACC-257 melanoma = system: UACC-257 melanoma
# M14 melanoma = system: M14 melanoma
# HCT-15 colon = system: HCT-15 colon
# HT29 colon = system: HT29 colon
# SNB-75 CNS = system: SNB-75 CNS
# SNB-19 CNS = system: SNB-19 CNS
# U251 CNS = system: U251 CNS
# SK-MEL-5 melanoma = system: SK-MEL-5 melanoma
# UACC-62 melanoma = system: UACC-62 melanoma
# LOX IMVI melanoma = system: LOX IMVI melanoma
# SK-MEL-28 melanoma = system: SK-MEL-28 melanoma
# PC-3 prostate = system: PC-3 prostate
Structure (SMILES),growth (DU-145 prostate),growth (K-562 leukemia),growth (MALME-3M melanoma),growth (MDA-MB-231 breast),growth (RXF 393 renal),growth (SF-268 CNS),growth (SF-295 CNS),growth (SF-539 CNS),growth (UACC-257 melanoma),growth (M14 melanoma),growth (HCT-15 colon),growth (HT29 colon),growth (SNB-75 CNS),growth (SNB-19 CNS),growth (U251 CNS),growth (SK-MEL-5 melanoma),growth (UACC-62 melanoma),growth (LOX IMVI melanoma),growth (SK-MEL-28 melanoma),growth (PC-3 prostate)
CC(C)(C)n1cc(-c2ccnc(NCCCNS(=O)(=O)c3ccccc3)c2)c(-c2ccccc2)n1,83.7%,21.2%,82.7%,72%,62%,93.1%,63.2%,66.4%,77.9%,67.1%,26.5%,24.7%,65.1%,89.4%,64.3%,53.2%,61.8%,50.9%,97%,–
CCOC(CN=Cc1cc(C)c2[nH]c3ccccc3c2c1C)OCC,101%,95.1%,124%,108%,102%,92.5%,92.4%,100%,90.3%,94.4%,97.8%,108%,88.9%,91.9%,89.5%,105%,71.3%,96.3%,103%,–
c1coc(-c2c3ccc(=[N+]4CCCCC4)cc-3oc3cc(N4CCCCC4)ccc23)c1,-96.2% (active),-49.9% (active),-71.9% (active),-56.5% (active),-93.8% (active),-83.4% (active),-75.2% (active),-93.3% (active),-75.4% (active),-94.3% (active),-80.7% (active),-80.9% (active),-67.8% (active),-93.2% (active),-85.2% (active),-90.7% (active),-81.3% (active),-87.2% (active),-88.7% (active),–
CCc1ccccc1NC(=O)/C(C#N)=C/c1ccc(OC)cc1,100%,99.5%,104%,105%,126%,93.8%,91.9%,108%,108%,99.1%,101%,100%,99.3%,111%,106%,96.3%,81.6%,102%,92.9%,–
c1c[nH]c(CNC2CCCCC2)c1,106%,103%,106%,129%,119%,101%,105%,114%,119%,104%,104%,105%,108%,119%,102%,118%,110%,89.7%,120%,–
Cc1ccc(NS(=O)(=O)c2ccc3c(c2)C2OCCC2C(c2ccc(C(=O)C(C)C)cc2)N3)cc1C (stereo not drawn),60.9%,33.6%,17.1%,76.5%,65.4%,57.8%,31.9%,66%,23.9%,50%,32.3%,44.9%,61.8%,68.2%,49.1%,-32.4% (active),47.2%,64.2%,51.3%,28.8%
COc1ccc(-c2[nH]c(=S)n(C(CC3(C)NCC(=O)N3n3c(-c4ccccc4)cc(C)nc3=S)c3ccc(OC)cc3)c(=O)c2Br)cc1 (stereo not drawn),66.6%,14.8%,90.2%,79.9%,65.5%,75.6%,61.9%,58.4%,88.9%,70.9%,39.9%,40.6%,3.88% (active),55.6%,55.8%,79.5%,50.6%,41.3%,83.6%,–
CN(Cc1cnc2nc(N)nc(N)c2n1)c1ccc(C(=O)N[C@@H](CCc2nn[nH]n2)c2nn[nH]n2)cc1,32.8%,18.1%,68.9%,111%,71.1%,39%,40.8%,46.6%,55.8%,29.8%,25.2%,27%,76.6%,53.4%,50.6%,41.2%,21.5%,16.1%,103%,–
COC(=O)[C@]12CC[C@@H](C)[C@H](C)[C@@H]1C1=CC[C@@H]3[C@@]4(C)C(C=O)=C[C@@](C)(COC(=O)c5ccco5)[C@@H]4C(=O)C[C@@]3(C)[C@]1(C)CC2,42%,22.7%,-17% (active),39.4%,47.6%,44.9%,34.4%,57.7%,-38.9% (active),6.34% (active),25.2%,29.9%,34.8%,39.7%,33.9%,-84.8% (active),-23.8% (active),26.6%,24.9%,–
COc1ccc2c(c1)O/C(=C\c1cccc(OCC(=O)Nc3nc4ccccc4s3)c1)C2=O,28.6%,5.15% (active),-43.8% (active),74.8%,-29.3% (active),24.2%,99.7%,97.6%,106%,42.9%,81.5%,110%,102%,83.6%,70.5%,96.7%,83.9%,-85% (active),96.7%,35%
COC(=O)[C@]12CC[C@@H](C)[C@H](C)[C@@H]1C1=CC[C@@H]3[C@@]4(C)C(C=O)=C[C@@](C)(COC(C)=O)[C@@H]4[C@H](O)C[C@@]3(C)[C@]1(C)CC2,-73.1% (active),4.82% (active),-79.2% (active),-39.2% (active),-82% (active),1.2% (active),-30% (active),-55.4% (active),-58.6% (active),-43.3% (active),-62.7% (active),-52.8% (active),-9.48% (active),29.4%,-46.7% (active),-93.3% (active),-46.7% (active),-99.1% (active),-52.6% (active),8.44% (active)
Nc1nc(N)c2c(n1)NC(c1ccccc1)C1CCc3ccccc3C1=N2 (stereo not drawn),49.1%,12.1%,15.3%,64.6%,84.7%,62.7%,17%,47.8%,19.7%,53.2%,39%,27.9%,54.7%,–,37.1%,-23.3% (active),49.3%,44.5%,76.4%,40.8%
CCN(CC)CCCCCCNc1cc(OC)c(Cl)c2cccnc12,95.4%,59.6%,88.4%,66.8%,84.6%,85.3%,82.3%,81.9%,-1.76% (active),27.2%,78.4%,16.2%,63.5%,–,74.4%,68.7%,-30.6% (active),55.7%,64.6%,64.9%
CCCCn1c(=O)c2c(nc(NCCc3ccc(O)c(O)c3)n2CCC)n(CCCC)c1=O,74.8%,37.7%,101%,58.6%,66.3%,74.6%,94.7%,87.7%,89.6%,75.9%,39.4%,70.9%,68.8%,–,77.2%,83.1%,86.2%,57.4%,86.9%,43.9%
COc1ccc(OC)c2c1[nH]c(=O)c1c3ncccc3cn21,26.3%,32%,60.2%,41.4%,12.7%,34.2%,-3.56% (active),37.2%,37.4%,39.7%,22.8%,-9.43% (active),59.7%,–,22.5%,33.3%,23.4%,8.59% (active),64.3%,33.6%
